Screen size: about 2,100 compounds; about 260 (12%) were called active. Roughly 58% stayed inconclusive and do not appear here. This is one part of the list. A number with no mark means an inactive call. The call rests on the fitted dose curve; in most records, active means well fitted cell-killing curve with a large enough effect; inconclusive means small, poorly fitted or top-dose-only effect, or effect the other way; inactive means flat fitted curve, though single readings scatter.
Experiment: Viability Counterscreen for Confirmatory qHTS for Inhibitors of ATXN expression; further: nearly all actives have a fitted effect of over 50% in size
Settings: HEK-293 ATXN2-luc cells viability, CellTiter-Fluor, 24 h; activity change, negative = cytotoxicity: at the top concentration
Outline: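 Luminescence read-out (SteadyGlo, 5 min) followed a 30 min Gly-Phe-AFC (25 uM final) viability fluorescence read. ATXN2-luciferase reporter cells were exposed 24 h to a dilution series. Medium-only wells served as the 100% inhibition reference.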
Potency means the concentration at half of the fitted maximal effect.

Compound	activity change, negative = cytotoxicity	Potency
COCCCn1c(N)c(-c2nc3ccccc3n2C)c2nc3ccccc3nc21	-3.25% [at 57.5 µM]	–
NNc1ncnc2sc3c(c12)CCC3	-29.5% [at 57.5 µM]	–
CCOC(=O)Oc1c(OC)cc(C(=O)O[C@@H]2C[C@@H]3CN4CCc5c([nH]c6cc(OC)ccc56)[C@H]4C[C@@H]3[C@H](C(=O)OC)[C@H]2OC)cc1OC	-26.2% [at 57.5 µM]	–
COc1ccc2c(c1)C(SCC(=O)NCCc1ccc(Cl)cc1)CC(C)(C)O2 (centres undefined)	-8.85%	–
S=C(Nc1ccccc1)Nc1ccc(OCc2ccc(Cl)cc2Cl)cc1	-16.1% [at 57.5 µM]	–
O=C(c1cc(COc2cccc(C(F)(F)F)c2)on1)N1CCC(c2ccncc2)CC1	-15.7%	–
Cc1cc(C)c(C)c(OC(=O)c2sc(Cl)nc2C)c1	–	28.2 µM (active)
CCC(=O)NC(c1ccc(Cl)cc1Cl)c1ccc2cccnc2c1O (centres undefined)	–	7.94 µM (active)
Nc1cccc2c1C(=O)N(C(=O)/C=C/c1cccc(Br)c1)C2=O	2.1% [at 57.5 µM]	–
O=C(CP(=O)(c1ccccc1)c1ccccc1)N/N=C/c1cc(Br)cc(Br)c1O	1.93%	–
Cc1cc(Br)ccc1NC(=O)c1cnc(N2CCN(c3ccccn3)CC2)c2ccccc12	-16.2%	–
O=C(CSc1nnc(-c2ccc(Br)cc2)o1)Nc1cccc(C(=O)O)c1	-4.75% [at 57.5 µM]	–
COc1ccc(Cn2c(O)c(/C=N/NC(=O)c3cccnc3)c3ccccc3c2=O)cc1	15.3% [at 57.5 µM]	–
C/C(=N\NC(=O)CSCc1ccc([N+](=O)[O-])cc1)c1ccccc1O	-8.24%	–
COc1ccccc1NC(=S)NC(=O)c1ccc(Cn2cc(Br)cn2)cc1	-17.6% [at 57.5 µM]	–
Cc1cc2c(N=O)c(NO)ccc2[nH]1	–	12.6 µM (active)
CCN(CCCn1c(=S)[nH]c2ccc(N3CCOCC3)cc2c1=O)c1ccccc1	-2.36%	–
CN(C)CCC(c1ccc(Br)cc1)c1ccccn1 (centres undefined)	-18.7% [at 57.5 µM]	–
O=c1ccc2ccccc2c2ccccc12	–	17.8 µM (active)
CC1(C)Cc2c(ccc3ccccc23)C2=C(C(=O)N3CCCC3)C(=O)C(=O)N21	-14.3% [at 57.5 µM]	–
N#C/C(=N\Nc1cccc([N+](=O)[O-])c1)C(=O)c1ccc(Br)cc1	–	2.51 µM (active)
CC(C)(C)N(Cc1ccc2c(c1)OCO2)C(=O)/C=C\S(=O)c1ccccc1 (centres undefined)	–	17.8 µM (active)
Cc1cccc(/C=N/NC(=O)c2cccc(Cl)c2)n1	-18.5%	–
COc1ccc([C@@]2(C(C)C)ON(c3ccccc3C(F)(F)F)C2=O)cc1	-9.94%	–
O=C(Nc1nc(NC(=O)c2ccco2)n(-c2ccccc2)n1)c1ccccc1	–	22.4 µM (active)

Compound	activity change, negative = cytotoxicity	Potency
COc1ccc(Nc2nc(N3CCCC3)c3ccccc3n2)cc1	–	35.5 µM (active)
O=[N+]([O-])c1cc(Cl)c(O)c2ncccc12	–	11.2 µM (active)
CSc1sc(C(=O)NN)c2c1C1(CCC2)SCCS1	-26.8% [at 57.5 µM]	–
O=c1cc(C(F)(F)F)[nH]c2ccc(C(F)(F)F)cc12	-29.8%	–
O=C(Nc1cccnc1)C1Cc2c(-c3ccc4c(c3)OCO4)ccnc2O1 (centres undefined)	-4.94%	–
CC(=O)c1ccc(S(=O)(=O)N2CCN(CCOc3ccc(Br)cc3)CC2)cc1	-18.1%	–
COc1ccc(C(=O)NC(=C(Cl)Cl)S(=O)(=O)c2ccc(C)cc2)cc1	-18%	–
C=CCOC(=O)C1=C[C@@H](c2ccc3c(c2)OCO3)C[C@@H](OCCCCO)O1	-28.3% [at 57.5 µM]	–
COC(=O)C(Cc1ccc(O)cc1)NC(=O)C(C)Oc1ccccc1 (centres undefined)	-13.2% [at 57.5 µM]	–
O=C(Nc1ccccc1C(=O)Nc1nnc(C(F)(F)F)s1)c1ccccc1	–	3.98 µM (active)
Cc1ccc(C)n1-c1ccc(C(=O)N2CCC(C(N)=O)CC2)cc1	-2.84%	–
CCN(CC)CCn1nc2c3c(cccc3c1=O)-c1ccccc1-2	–	14.1 µM (active)
Cn1c(SCc2ccc(C(C)(C)C)cc2)nnc1C1COc2ccccc2O1 (centres undefined)	-21.7%	–
CCc1ccc(C(=O)NNC(=O)C2CCN(c3ncnc4sc(C)c(C)c34)CC2)cc1	-21.9%	–
Cc1cc(SCC(=O)NN)c2cc(Br)ccc2n1	-20.4% [at 57.5 µM]	–
CN(C)c1ccc(C(=O)N/N=C/c2cc(Br)cc(Br)c2O)cc1	-0.744%	–
COc1ccc(CCNC(=O)c2cc3c(F)cccc3s2)cc1OC	-30% [at 57.5 µM]	–
CCCCC(=O)NNC(=S)NC(=O)c1ccc(C)cc1	-5.51%	–
O=C1C=CCC(/C=C/c2ccccc2)O1 (centres undefined)	–	20 µM (active)
Cc1c(C(=O)N2c3ccccc3Sc3ccccc32)cccc1[N+](=O)[O-]	-17.9% [at 57.5 µM]	–
Cc1ccc(CN2CCC(c3nc4ccc(Cl)cc4[nH]3)CC2)cc1	-21.1% [at 57.5 µM]	–
Oc1c(C(c2ccccn2)N2CCC(Cc3ccccc3)CC2)cc(Cl)c2cccnc12 (centres undefined)	–	25.1 µM (active)
CN(CC(=O)Nc1cccc(F)c1)CC(=O)Nc1cccc2ccccc12	-16.6% [at 57.5 µM]	–
COc1ccc(OCc2cccc(C(=O)Nn3cc([N+](=O)[O-])cn3)c2)cc1	-7.7%	–
